Screens as filed in PubChem.
Compounds with a hit are over-represented: about 2.4% of the library has one in this group of screens.
D2 PAM-1: positive allosteric modulators of human D2 dopamine receptor; HEK293 T-REx D2, calcium flux, EC20 dopamine potentiation; potentiation, % at 10 µM; 0.34% of 340,000 active;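 active = potentiation over 3 SD above the plate norm, cut at about 30% in these data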; also: 0% is about no effect
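Primary screen. Calcium kinetics in induced HEK293 T-REx D2 cells: compound pre-addition 180 s, EC20 dopamine, 180 s more.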
D2 PAM-2: human D2 receptor positive allosteric modulation | P14416 | DiscoveRx D2 beta-arrestin cells, luminescence, 90 min; 100% = 57 uM dopamine signal | potentiation, % (no concentration beside the values) | 0.23% of 360,000 active | AID 624464; in the data active = potentiation above about 50%; inconclusive = mostly about 30% to 49%
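PathHunter D2 cells, attached overnight at 37 deg C, received compound in DMSO plus dopamine at EC20 (50 nM final) for 90 min at 37 deg C. Beta-arrestin recruitment was read as luminescence after 1 h with detection reagent at ambient temperature.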
D2 ag-1: agonists of human D2 dopamine receptor; HEK293 T-REx D2 cells, calcium flux agonist mode; activation, % at 2 µM; P14416; 0.53% of 340,000 active;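 active = activation over 3 SD above normal in the single-dose calcium agonist read, cut at about 30% in these data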; also: 0% is about no effect
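Agonism scored from kinetic calcium signal (1 read/sec, 180 s) following compound pin transfer, after a 10 s baseline. Cells: HEK293 Trex line expressing inducible D2 receptor coupled to calcium, dye-loaded after overnight culture at 30 C.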
D2 ag-2: human D2 receptor agonism in beta-arrestin assay; AID 624465; P14416; DiscoveRx PathHunter D2 beta-arrestin, luminescence, 90 min; 100% = 57 uM dopamine signal; 0.084% of 360,000 active; activation, % (no concentration beside the values); in the data active = activation above about 40%; inconclusive = between about 15% and that limit
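DiscoveRx PathHunter D2 beta-arrestin cells (2,100/well) attached overnight, then compound-stimulated 90 min at 37 C in HBSS/10 mM HEPES/0.1% Tween-20 buffer; beta-galactosidase complementation read by luminescence after 1 h at ambient temperature. Dopamine 57 uM final (EC100) as control.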
D2 antagonist: D2 dopamine receptor (human) antagonism; P14416; HEK293 TREx D2 cells, calcium flux, dopamine EC80; inhibition, % at 10 µM; 2% of 340,000 active; in the data active = inhibition above about 30%; inactive = below that, where a call was filed; also: 0% is about no effect
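Calcium flux kinetic readout in an inducible HEK293 TREx D2 line plated overnight at 30 C. After 180 s compound exposure, an EC80 dopamine challenge follows with another 180 s kinetic read to detect antagonism.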
D3 arrestin ag: confirmation of human D3 dopamine receptor agonists, beta-arrestin; Potency, µM (doses to about 76.9 µM), inactives show at the highest dose activation, usual class: activators; AID 720506; DiscoveRx D3 beta-arrestin cells, luminescence, 90 min; 4% of 2,300 active; shares compounds with D2 ag-1;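 also: potency is read from the fitted curve at half-maximal effect; 100% = dopamine control response; nearly all actives have a fitted effect of over 70% in size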
Target sequence (P35462 whole entry, looked up): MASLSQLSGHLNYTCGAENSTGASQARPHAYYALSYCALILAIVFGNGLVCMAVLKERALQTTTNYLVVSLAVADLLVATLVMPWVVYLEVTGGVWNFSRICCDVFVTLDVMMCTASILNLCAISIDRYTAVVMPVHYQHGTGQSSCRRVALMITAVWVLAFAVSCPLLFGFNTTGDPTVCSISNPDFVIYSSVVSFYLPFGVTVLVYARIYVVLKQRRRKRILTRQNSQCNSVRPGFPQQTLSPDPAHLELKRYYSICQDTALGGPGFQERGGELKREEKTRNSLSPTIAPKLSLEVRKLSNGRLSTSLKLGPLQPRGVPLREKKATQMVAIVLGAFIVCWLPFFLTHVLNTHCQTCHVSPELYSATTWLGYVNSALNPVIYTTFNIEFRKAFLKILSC
D2 ag-3: D2 receptor agonism, beta-arrestin counterscreen; shares compounds with D2 ag-1; DiscoveRx PathHunter D2 beta-arrestin, luminescence, 90 min; response scale: percent relative to full dopamine signal; Potency, µM (highest dose often 76.9 µM), for inactives: at the highest dose activation, usual class: activators; 5.9% of 2,300 active; AID 720507; also: potency is read from the fitted curve at half-maximal effect; % of control where 0% means no effect; nearly all actives have a fitted effect of over 70% in size
* marks the source's active call; other numbers are inactive results; ? = inconclusive; . = no result shown. Unless noted, calls follow the shape of the dose curve; as a rule, active = well fitted activation curve with a large enough effect; inconclusive = small, poorly fitted or top-dose-only effect; inactive = flat fitted curve, though single readings scatter.

SMILES	D2 PAM-1	D2 PAM-2	D2 ag-1	D2 ag-2	D2 antagonist	D3 arrestin ag	D2 ag-3
O=C(O)COCC(=O)Nc1ccc(OCCc2ccccc2)cc1	-4	-3	0	-2	0	-4%	2%
COc1cc2[nH]c(=O)n(CCC(=O)NCCCN3CCN(c4ccccc4F)CC3)c(=O)c2cc1OC	-34	-17	51*	6	96*	?	19%
CCNC(=S)NC1CC2CCCC(C1)N2Cc1ccco1 (centres undefined)	-19	-25	0	2	6	.	.
COc1ccccc1N1CCN(CC(=O)Nc2c(C)n[nH]c2C)CC1	-21	-21	67*	-2	53*	-10%	7%
COc1ccccc1NC(=O)c1oc2ccccc2c1NC(=O)c1cccc(OC)c1OC	-5	.	.	.	.	.	.
CC(C)C(=O)Nc1ccc2c(c1)nc(CCN1CCN(c3ccccn3)CC1)n2C	-22	-2	67*	?	33*	?	16%
O=S(=O)(NCC(c1cccnc1)N1CCN(c2ccccc2)CC1)c1cccs1 (centres undefined)	-8	9	15	9	-18	-4%	4%
CC(=O)c1ccc(C(=O)N(Cc2cccnc2)c2nc3c(C)c(C)ccc3s2)cc1	13	.	1	.	.	.	.
C=CCOc1ccc(Br)cc1CNCC	-28	-8	62*	-3	67*	9%	?
N#Cc1ccccc1OCC(=O)OCCCOC(=O)COc1ccccc1C#N	-19	-4	62*	-1	15	1%	-2%
CCCn1c(-c2ccc(OC)cc2)nc2ccccc21	-13	6	21	10	-12	-3%	?
Cc1ccc(S(=O)(=O)N2CCN(C(=O)CN3CCc4ccccc4C3)CC2)cc1	-18	-12	15	2	3	.	.
CCc1ccc(Sc2cc(C(=O)NCc3ccccc3OC)c3ccccc3n2)cc1	2	.	1	.	.	.	.
Cn1c(=O)c2[nH]c(N3CCN(c4ccccn4)CC3)nc2n(C)c1=O	4	.	3	.	7	-2%	2%
COC(=O)c1ccc(C(=O)N2CCCC(N3CCN(c4ccccc4)CC3)C2)nc1 (centres undefined)	-11	-8	43*	-1	10	-1%	4%
CCCCn1c(N)c(N(CCOC)C(=O)Cn2c(=O)cnc3ccccc32)c(=O)[nH]c1=O	0	-6	1	8	-7	-4%	-3%
COc1cccc(NC(=O)CN(C)C(=O)Cc2ccc3c(c2)OCCO3)c1	-7	5	0	4	-4	-1%	-3%
O=C(/C=C/c1ccccc1)NCc1ccco1	12	-2	-1	-6	-16	.	.
O=C(Nc1ccccc1N1CCOCC1)c1ccccc1NS(=O)(=O)c1ccc(F)c(F)c1	6	-14	2	0	-3	.	.
CCCOc1ccc(C2c3c(-c4ccccc4O)n[nH]c3C(=O)N2CCCOCC)cc1OCC (centres undefined)	14	.	.	.	.	.	.
CCCn1c(COc2ccccc2)nc2ccccc21	.	3	.	?	.	?	18%
CCCN1CCc2c(sc(NC(=S)NC(=O)c3ccccc3)c2C#N)C1	-15	17	77*	14	78*	7%	13%
O=C(c1ccc(C(F)(F)F)cc1)C1CCCN(C(=O)Cn2cncn2)C1 (centres undefined)	-4	-13	0	-4	20	-8%	0%
COc1ccc([N+](=O)[O-])cc1NC(=O)CCN1CCN(c2ccccc2OC)CC1	-27	-34	66*	3	101*	-7%	7%
CC(=O)Nc1ccc(S(=O)(=O)Nc2cccc(-c3ccc(N4CCCCCC4)nn3)c2)cc1	-2	.	-1	.	.	.	.
SMILES	D2 PAM-1	D2 PAM-2	D2 ag-1	D2 ag-2	D2 antagonist	D3 arrestin ag	D2 ag-3
Cc1ccccc1CSCCNC(=O)CN(c1ccccc1)S(=O)(=O)N(C)C	-1	.	0	.	.	.	.
Cc1ccc(CN(C)C(=O)COC(=O)CSc2cc(C)c3ccccc3n2)cc1	-4	2	0	-5	-24	-3%	0%
CCOc1ccc(NC(=O)/C=C\C(=O)N(c2ccc(C(C)C)cc2)C(C(=O)NCc2ccco2)c2ccc(F)cc2)cc1 (centres undefined)	-8	.	.	.	.	.	.
CC1CCCCN1C(=O)CN1CCC(c2nc3ccc(Cl)cc3[nH]2)CC1 (centres undefined)	-6	-7	-1	-3	9	.	.
CC(C)(C)C1CCC(OCC(O)CN2CCCC2)CC1 (centres undefined)	12	2	-1	-7	-8	.	.
O=Cc1c(N2CCCCC2)nc2ccccn2c1=O	7	7	0	3	-12	.	.
NS(=O)(=O)c1ccc(-c2ccc(/C=N/Nc3ccc(C(=O)O)cc3)o2)cc1	-1	16	4	?	8	11%	15%
O=C(Nc1nc2ccccc2n1CCN1CCCC1)C1CCCCC1	-21	-37	-1	-5	22	.	.
O=C(CN1CCc2ccccc2C1)NC1CCCC1	9	-8	-2	1	14	2%	4%
COCCN(C(=O)COc1ccccc1)c1nnc(-c2cccnc2)s1	-1	28	0	1	-7	.	.
COc1ccc(C)cc1-n1nnc(C(=O)Nc2cccc(SC)c2)c1C	2	.	1	.	.	.	.
O=C(CSc1nc2ccccc2s1)N1CCOCC1	15	4	1	-1	-19	.	.
CCc1ccccc1Nc1nc2cc(Cl)c(Cl)cc2nc1-n1nc(C)cc1C	-5	.	0	.	.	.	.
COC(=O)c1c(NC(=O)Cc2cccs2)sc2c1CCCC2	3	3	0	-3	-2	.	.
CCn1c(=O)n(-c2ccc(F)cc2)c(=O)c2sc3ccccc3c21	1	.	.	.	.	.	.
COc1ccccc1NC(=O)NCCCN1CCN(c2cccc(Cl)c2)CC1	-24	-15	49*	-4	63*	3%	10%
Cc1cc(C)c(NC(=O)Cn2cnc3c(oc4ccccc43)c2=O)c(C)c1	-8	-6	0	5	16	-1%	-1%
Cn1cc(CN2CCCC(C(=O)c3cc(F)ccc3F)C2)c2ccccc21 (centres undefined)	-16	-11	0	-6	-5	.	.
Cc1cc(C)n2nc(-c3ccc(F)cc3)nc2n1	.	-6	.	3	.	27%	-5%
O=S(=O)(c1ccc(OCC(O)CN2CCN(c3ccc(F)cc3)CC2)cc1)N1CCOCC1 (centres undefined)	-17	-10	76*	13	67*	8%	?
COc1ccccc1CNCC(=O)Nc1cc(S(=O)(=O)N2CCOCC2)ccc1Cl	-11	-4	19	7	85*	19%	?
